Source: the supplement of paper PMC6555819

Tests used:
Assay in all cases: PBM binding z-score (relative to random genomic background probes); higher = stronger binding; sequences stand for … in GC…GCGATTGACAGCGTAGAATGAAGG
[1] = system: RARb homodimer (NR concentration 270 nM)
Outline: (§1)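 On custom Agilent 4×180K arrays, double-stranded probes with 34-nt variable regions carried direct-repeat seeds, single-nucleotide variants, half-site ablations or random human genomic background. Ligand-free nuclear receptor dimers were applied for 1 h, and binding was read with antibodies against each partner (one per run). Binding z-scores come from regression-normalized fluorescence, with the random background probes as reference.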

[2] = system: RARg:RXRa (NR concentration 270 nM, RXRa partner concentration 90 nM)
Outline: as §1

[3] = system: RARg homodimer (NR concentration 270 nM)
Outline: as §1

[4] = system: RXRa DBDmut IVT, anti-RXR (DBD mutation: RXRa K156A/R161A, NR concentration 90 nM)
Outline: as §1

[5] = system: RXRa homodimer (NR concentration 180 nM)
Outline: as §1

[6] = system: THRa:RXRa (NR concentration 90 nM, RXRa partner concentration 90 nM)
Outline: as §1

[7] = system: THRa homodimer (NR concentration 90 nM)
Outline: as §1

[8] = system: VDR homodimer (NR concentration 270 nM)
Outline: as §1

Sequence | PBM binding z-score [1] | PBM binding z-score [2] | PBM binding z-score [3] | PBM binding z-score [4] | PBM binding z-score [5] | PBM binding z-score [6] | PBM binding z-score [7] | PBM binding z-score [8]
CCTAGTTGGTCAAGGTCACAGACGCTATAGGTAC | 4.33 | 4.74 | 5.11 | 2.16 | 4.88 | 4.13 | 4.27 | 3.55
ACAGATAGGTGATGAAGGTAACTCAGGCTATCAT | 0.0763 | 0.532 | 0.586 | -0.397 | 0.485 | 0.83 | -0.19 | -0.247
TCAGACAGGTGAAGGTAAATCAGGTACGCAGTCG | 0.943 | 0.61 | 0.667 | 1.77 | 1.06 | 1.58 | 0.468 | 0.53
CCTAGTTGGTCAGGAGTTCACACACCGGATATGA | 3.04 | 3.12 | 2.47 | 2.09 | 2.32 | 1.5 | 1.07 | 4.81
CCTTACGGGTCACTGACAGGTTATAGCTTTTGGA | 3.45 | 5.62 | 4.37 | 1.64 | 4.7 | 2.82 | 0.24 | 0.718
CGAACTAGGTCATTGACAGGACAGTGACTAGTAA | 2.75 | 4.69 | 4.28 | 2.44 | 2.69 | 2.84 | 0.58 | 1.07
CATCGGAGGACAACAGGAGGTCAGAGCTGCCAGA | 3.62 | 3.59 | 3.48 | 0.373 | 2.29 | 3.01 | 1.31 | 1.1
ATATGTAGGCTAAGGGTCATTCAGGTTGGTTCGC | 3.85 | 3.93 | 2.76 | 2.03 | 4.31 | 3.16 | 1.17 | 3.63
ATCACTAGGTAACAAGTTCAGTGAAAGAGAGGAC | 1.82 | 1.45 | 1.49 | 1.12 | 0.815 | 1.54 | 0.852 | 2.7
CCTTACGGGTCACTCCAGGTTAAAGCATCGGAGT | 3.23 | 4.68 | 4.54 | 1.13 | 4.65 | 5.26 | 0.483 | 1.41
TCTTATAGGTAAATGCTAGGTGAAAGTCCGATCT | 0.569 | 0.602 | 0.586 | 1.88 | 0.669 | 1.52 | 0.924 | 0.694
ATATGTAGGTTAGCTGGGGTGATTCAGACTAGGC | 1.08 | 0.84 | 0.761 | 0.484 | 0.872 | 4.14 | 1.26 | 0.601
AGAATGAGGTTACCAAAGATCCGGGAAACGCTTG | 0.848 | 1.96 | 1.65 | 1.05 | 2.5 | 2.61 | 0.714 | 0.252
ACTATTAGTTGACTAAGGGCAACCGATACGACGC | 1.55 | 0.953 | 1.33 | 0.698 | 0.794 | 1.72 | 0.967 | 0.874
TCACATAGGTAAACAGGTGAAAGTCCGTAAGTTA | 0.832 | 0.608 | 0.415 | 0.731 | 1.12 | 0.714 | 0.454 | 0.318
TTACCATGGTGAAAGGTCGTTGATGCACGCCTTG | 2.03 | 2.17 | 1.04 | 0.434 | 3.19 | 1.64 | 0.0302 | 1.19
TCTATTAGTTGTTTAGGGCAACCGAAACAGCGGA | 0.623 | 0.681 | 0.7 | 0.754 | 0.557 | 1.07 | 0.864 | 0.463
ATATGGAGGTTACATCCGGGTCATTCAGGCTATG | 3.23 | 4.87 | 2.66 | 1.17 | 4.23 | 4.11 | 2.74 | 3.3
GCAGACAGGTGAAACGCAGGTAACCCAGGGTGGC | 0.0682 | 1.01 | 0.468 | -1.51 | 0.96 | 1.52 | -0.636 | -1.22
TTGAGTAGGTTAGGGGCATTCAGAATGGCGTCGA | 1.7 | 0.491 | 0.689 | 0.378 | 0.569 | 1.14 | 1.29 | 1.51
GCATATAGCTAATACAAGGTGAAAGTCCGATTGT | 0.396 | 0.366 | 0.451 | 0.494 | 0.476 | 1.43 | 0.866 | 0.162
ATCTCTAGGTAACAAGTTCAGCGAAAGAGAGGAC | 2.17 | 2.04 | 1.72 | 0.87 | 1.27 | 1.74 | 0.96 | 3
ATCTCTAGGTAAAGATTGTTCAGTGAATGCAAAT | 0.0182 | -0.0248 | 0.361 | 0.286 | -0.291 | 0.472 | 0.375 | 0.0196
GATACAGGGTCAAGGCCAGAGTGCGCGTATTGAT | 3.82 | 5.48 | 5.27 | 2.42 | 5.94 | 3.42 | 1.27 | 2.96
TAGCCTAGGTCTGATCGGGCCAGTATACGCTATA | -0.807 | -0.244 | -0.187 | -1.28 | -0.358 | 0.71 | -0.845 | -0.912
TCTTGTAGATCAATAGAGGTTAAGACAGTGCGCT | 1.01 | 0.969 | 0.534 | 0.854 | 1.44 | 2.36 | -0.216 | 0.0474
TAGCCTAGGTCATGCCGGCCAGTATAGTGTCGGC | 2.79 | 3.6 | 3.93 | 0.522 | 2.62 | 2.72 | 0.854 | 0.14
AGAACGAGGGCAATGTGTTGATAGCACGGGTGGC | 1.23 | 1.16 | 1.44 | 1.74 | 0.945 | 0.861 | -0.000904 | 0.944
